In ChEMBL document CHEMBL3988442, “University of Dundee, Small-Polar-MMV Screening Library” (2021) one finds Percent Effect data, which are given here for eight compounds.

Design in all cases: scale not given: direction of the effect not stated beside the values
Test [1] concerns the target Protein translocase subunit SecA (Escherichia coli (strain K12)) (UniProt P10408). As to the kind of experiment: Assay to Identify E. coli SecA ATPase Inhibitors. The settings on record: 30 µM. Format: functional.
Test [2] deals with T1, Ubiquitin-activating enzyme e1, putative (Leishmania donovani (strain BPK282A1)) (UniProt E9BSI1).
T1 sequence (whole entry): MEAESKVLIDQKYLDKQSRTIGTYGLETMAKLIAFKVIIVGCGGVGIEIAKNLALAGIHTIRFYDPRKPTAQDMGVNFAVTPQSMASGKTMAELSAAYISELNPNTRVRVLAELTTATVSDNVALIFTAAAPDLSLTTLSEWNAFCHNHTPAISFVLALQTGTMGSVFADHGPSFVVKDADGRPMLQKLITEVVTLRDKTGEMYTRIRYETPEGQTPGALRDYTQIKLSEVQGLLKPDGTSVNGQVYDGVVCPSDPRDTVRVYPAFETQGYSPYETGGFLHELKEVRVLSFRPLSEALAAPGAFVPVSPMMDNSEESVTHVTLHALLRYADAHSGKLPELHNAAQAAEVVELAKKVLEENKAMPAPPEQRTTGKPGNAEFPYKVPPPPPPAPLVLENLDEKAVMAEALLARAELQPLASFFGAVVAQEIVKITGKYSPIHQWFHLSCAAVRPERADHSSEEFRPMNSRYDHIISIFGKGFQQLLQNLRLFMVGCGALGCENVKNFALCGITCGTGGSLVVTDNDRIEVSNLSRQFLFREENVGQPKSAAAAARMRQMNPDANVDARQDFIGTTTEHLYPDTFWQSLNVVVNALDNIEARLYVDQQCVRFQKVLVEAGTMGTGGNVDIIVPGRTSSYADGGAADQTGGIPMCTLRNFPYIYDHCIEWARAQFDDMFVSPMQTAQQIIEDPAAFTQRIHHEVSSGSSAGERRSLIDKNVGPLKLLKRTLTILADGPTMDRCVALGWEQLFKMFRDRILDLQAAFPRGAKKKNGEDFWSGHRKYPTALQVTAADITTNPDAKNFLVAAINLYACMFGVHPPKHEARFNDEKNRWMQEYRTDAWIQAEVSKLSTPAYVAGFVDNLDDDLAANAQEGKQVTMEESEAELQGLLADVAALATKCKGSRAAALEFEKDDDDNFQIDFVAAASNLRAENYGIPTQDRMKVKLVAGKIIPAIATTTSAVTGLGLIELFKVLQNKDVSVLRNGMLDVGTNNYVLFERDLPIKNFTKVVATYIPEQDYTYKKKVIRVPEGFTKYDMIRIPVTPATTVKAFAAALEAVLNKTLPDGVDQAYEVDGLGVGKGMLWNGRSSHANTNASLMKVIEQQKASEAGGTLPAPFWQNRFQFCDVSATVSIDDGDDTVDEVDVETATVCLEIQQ
Description: Leishmania donovani Ubiquitin Activating Enzyme (LdE1). Format: functional. The settings on record: 30 µM.

Test [3] deals with T2, Aspartate--tRNA(Asp/Asn) ligase (Mycobacterium tuberculosis (strain ATCC 25618 / H37Rv)) (UniProt P9WFW3).
T2 sequence (whole entry): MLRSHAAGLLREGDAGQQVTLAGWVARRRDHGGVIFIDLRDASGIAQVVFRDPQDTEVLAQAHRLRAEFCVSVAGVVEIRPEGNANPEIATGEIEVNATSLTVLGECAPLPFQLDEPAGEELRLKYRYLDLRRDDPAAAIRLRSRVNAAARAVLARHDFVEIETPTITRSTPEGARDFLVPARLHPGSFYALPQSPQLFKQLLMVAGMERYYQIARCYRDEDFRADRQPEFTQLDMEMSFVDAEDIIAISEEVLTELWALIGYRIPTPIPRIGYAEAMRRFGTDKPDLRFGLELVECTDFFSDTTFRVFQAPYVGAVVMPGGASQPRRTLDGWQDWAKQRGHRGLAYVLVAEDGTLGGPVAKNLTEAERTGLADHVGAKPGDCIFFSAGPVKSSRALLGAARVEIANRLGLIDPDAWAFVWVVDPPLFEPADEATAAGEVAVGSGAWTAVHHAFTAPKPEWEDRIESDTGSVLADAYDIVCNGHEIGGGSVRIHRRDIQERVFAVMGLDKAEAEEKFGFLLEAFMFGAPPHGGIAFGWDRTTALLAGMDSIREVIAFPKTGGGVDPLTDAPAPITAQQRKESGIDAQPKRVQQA
As to the kind of experiment: Assay for Asp RNA synthetase-1 from Mycobacterium tuberculosis. Format: functional. The following applies: 30 µM.

Test [4] has as its target AMP-activated protein kinase, AMPK (Homo sapiens) (UniProt P54646+O43741+P54619+Q9UGJ0+Q9Y478+Q13131+Q9UGI9). As to the kind of experiment: AMP-dependent Kinase enzyme assay. An in vitro enzyme assay that detects ADP turnover that is directly proportional to AMPK activity. This uses naive AMPK that is activated during the assay with MK-8722. The following applies: 30 µM. In kind it is functional.

Test [5] has as its target Sialic acid-binding Ig-like lectin 9 (Homo sapiens) (UniProt Q9Y336). Description: Hs-Siglec9 ALPHAscreen SOP 20170721. The settings on record: 10 µM. On the technique in general: Alpha assays give light when donor and acceptor beads are brought close together.
The test system of test [6] is Trypanosoma cruzi. Description: Trypanosoma cruzi phosphomannomutase and mannose-1-phosphate guanylyltransferase assay. In kind it is functional. The following applies: 10 µM.
For test [7], the target named is T3, Arginase-2, mitochondrial (Homo sapiens) (UniProt P78540).
T3 sequence (whole entry): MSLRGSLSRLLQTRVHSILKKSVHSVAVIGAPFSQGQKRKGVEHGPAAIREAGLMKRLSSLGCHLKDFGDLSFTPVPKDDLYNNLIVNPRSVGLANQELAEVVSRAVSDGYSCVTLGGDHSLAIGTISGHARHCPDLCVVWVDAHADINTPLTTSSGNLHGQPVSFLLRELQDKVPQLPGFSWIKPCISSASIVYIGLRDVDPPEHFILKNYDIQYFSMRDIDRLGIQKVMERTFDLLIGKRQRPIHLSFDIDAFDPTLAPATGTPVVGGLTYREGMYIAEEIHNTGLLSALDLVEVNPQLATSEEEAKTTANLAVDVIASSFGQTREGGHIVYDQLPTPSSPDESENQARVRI
As to the kind of experiment: in vitro enzyme assay to detect the production of urea directly proportional to the activity of Arginase II. Further: in the data most compounds retested in dose-response had high values. Format: functional. The following applies: 33.3 µM.

The target in test [8] is T4, Proteasome subunit beta (Trypanosoma cruzi) (UniProt O96673).
T4 sequence (whole entry): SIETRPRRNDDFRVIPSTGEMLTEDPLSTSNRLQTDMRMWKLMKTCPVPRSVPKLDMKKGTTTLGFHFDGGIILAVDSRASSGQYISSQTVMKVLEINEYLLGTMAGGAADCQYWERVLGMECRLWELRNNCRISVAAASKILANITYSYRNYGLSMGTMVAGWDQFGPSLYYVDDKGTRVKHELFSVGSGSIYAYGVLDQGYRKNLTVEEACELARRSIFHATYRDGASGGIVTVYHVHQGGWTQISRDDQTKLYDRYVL
As to the kind of experiment: Trypanosoma cruzi proteasome chymotrypsin-like activity (TcProtChymo) assay. Further: in the data most compounds retested in dose-response had high values. Format: functional. The following applies: 9.37 µM.

The species named for test [9] is Homo sapiens. As to the kind of experiment: To identify inhibition of the IFN signalling (Jak-Stat) pathway via expression of an eGFP reporter gene under the control of an IFN-stimulated response element (ISRE) containing MxA promoter. The settings on record: 30 µM. Format: functional.
Test [10] has as its target Shiga toxin 2 (Escherichia coli O157:H7) (UniProt P09385+P09386). As to the kind of experiment: E. coli 0.157:H7 Shiga Toxin SOP - stx2 screening assay. In kind it is functional. The settings on record: 30 µM.
Test [11] has as its target T5, Tyrosyl-tRNA synthetase, putative (Trypanosoma cruzi (strain CL Brener)) (UniProt Q4DSP6).
T5 sequence (whole entry): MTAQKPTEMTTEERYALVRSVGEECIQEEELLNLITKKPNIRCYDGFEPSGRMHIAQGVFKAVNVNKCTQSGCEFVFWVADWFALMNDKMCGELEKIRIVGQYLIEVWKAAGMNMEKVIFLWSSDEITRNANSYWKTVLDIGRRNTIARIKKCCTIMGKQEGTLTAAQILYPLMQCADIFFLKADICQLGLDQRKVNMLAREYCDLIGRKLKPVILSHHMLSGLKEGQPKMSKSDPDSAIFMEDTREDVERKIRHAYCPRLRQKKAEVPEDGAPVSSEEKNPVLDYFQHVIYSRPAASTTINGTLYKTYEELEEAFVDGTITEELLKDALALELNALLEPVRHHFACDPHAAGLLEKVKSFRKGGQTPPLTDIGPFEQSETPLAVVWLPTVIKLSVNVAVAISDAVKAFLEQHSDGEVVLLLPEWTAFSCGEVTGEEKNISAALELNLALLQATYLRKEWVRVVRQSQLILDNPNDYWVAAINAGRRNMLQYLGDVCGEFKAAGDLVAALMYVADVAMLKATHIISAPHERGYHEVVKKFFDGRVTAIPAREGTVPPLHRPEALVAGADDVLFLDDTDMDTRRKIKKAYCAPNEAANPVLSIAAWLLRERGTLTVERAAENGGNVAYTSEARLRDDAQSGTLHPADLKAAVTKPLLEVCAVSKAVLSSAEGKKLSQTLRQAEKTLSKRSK
As to the kind of experiment: Trypanosoma cruzi tyrosyl tRNA synthetase (TcYRS) _High Tyrosine SOP. Further: in the data most compounds retested in dose-response had high values. In kind it is functional. The settings on record: 30 µM.

Test [12] concerns the target T5, Tyrosyl-tRNA synthetase, putative (Trypanosoma cruzi (strain CL Brener)). Description: Trypanosoma cruzi tyrosyl tRNA synthetase (TcYRS) SOP. Format: functional. The following applies: 30 µM.
Test [13] has as its target Chromo domain-containing protein 1 (Saccharomyces cerevisiae (strain ATCC 204508 / S288c) (Baker's yeast)) (UniProt P32657). Description: ScCHD-1 Enzyme Inhibition Assay. Further: in the data most compounds retested in dose-response had high values. Format: functional. The following applies: 30 µM.

For some assays here: Potency and affinity values are given separately.

Chain of Chromo domain-containing protein 1 (Saccharomyces cerevisiae (strain ATCC 204508 / S288c) (Baker's yeast)) (P32657 whole entry, the tested form may be a part): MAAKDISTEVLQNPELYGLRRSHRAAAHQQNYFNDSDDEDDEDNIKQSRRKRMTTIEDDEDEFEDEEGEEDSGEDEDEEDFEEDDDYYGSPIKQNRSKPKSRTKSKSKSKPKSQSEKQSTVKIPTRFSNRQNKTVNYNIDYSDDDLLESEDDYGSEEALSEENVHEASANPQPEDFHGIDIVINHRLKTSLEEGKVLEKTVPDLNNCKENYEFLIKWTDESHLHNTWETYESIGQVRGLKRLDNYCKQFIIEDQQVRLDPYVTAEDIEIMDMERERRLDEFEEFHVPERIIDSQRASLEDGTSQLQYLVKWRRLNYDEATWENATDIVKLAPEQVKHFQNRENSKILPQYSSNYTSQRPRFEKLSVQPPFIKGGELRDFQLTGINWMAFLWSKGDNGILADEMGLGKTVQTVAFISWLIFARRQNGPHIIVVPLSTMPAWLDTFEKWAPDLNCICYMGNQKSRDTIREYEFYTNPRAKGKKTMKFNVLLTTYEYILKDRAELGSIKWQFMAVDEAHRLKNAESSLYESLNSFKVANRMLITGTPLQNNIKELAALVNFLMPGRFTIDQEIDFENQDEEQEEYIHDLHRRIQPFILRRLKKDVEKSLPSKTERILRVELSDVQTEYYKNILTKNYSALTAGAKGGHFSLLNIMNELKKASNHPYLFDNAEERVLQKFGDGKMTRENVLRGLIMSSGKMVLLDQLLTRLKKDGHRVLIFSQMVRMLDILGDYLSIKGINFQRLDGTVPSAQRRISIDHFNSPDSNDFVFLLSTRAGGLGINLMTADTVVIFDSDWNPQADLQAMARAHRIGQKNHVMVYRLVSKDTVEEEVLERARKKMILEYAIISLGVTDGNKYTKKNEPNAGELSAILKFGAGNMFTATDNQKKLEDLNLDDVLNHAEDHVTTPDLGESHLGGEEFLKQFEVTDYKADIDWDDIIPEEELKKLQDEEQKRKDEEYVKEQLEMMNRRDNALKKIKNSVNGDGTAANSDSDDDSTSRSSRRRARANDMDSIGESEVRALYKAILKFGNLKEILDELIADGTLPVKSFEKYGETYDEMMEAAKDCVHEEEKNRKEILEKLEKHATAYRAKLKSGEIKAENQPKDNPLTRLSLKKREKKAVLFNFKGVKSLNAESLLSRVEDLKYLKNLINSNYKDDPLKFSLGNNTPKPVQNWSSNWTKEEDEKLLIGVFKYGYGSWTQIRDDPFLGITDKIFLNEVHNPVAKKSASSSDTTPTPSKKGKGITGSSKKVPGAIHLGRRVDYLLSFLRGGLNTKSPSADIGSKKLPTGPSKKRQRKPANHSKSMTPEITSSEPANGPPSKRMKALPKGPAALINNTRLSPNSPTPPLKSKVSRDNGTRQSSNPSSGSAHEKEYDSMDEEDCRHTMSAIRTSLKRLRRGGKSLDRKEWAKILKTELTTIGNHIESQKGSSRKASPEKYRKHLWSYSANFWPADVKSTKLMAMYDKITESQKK
Chain of Protein translocase subunit SecA (Escherichia coli (strain K12)) (P10408 whole entry): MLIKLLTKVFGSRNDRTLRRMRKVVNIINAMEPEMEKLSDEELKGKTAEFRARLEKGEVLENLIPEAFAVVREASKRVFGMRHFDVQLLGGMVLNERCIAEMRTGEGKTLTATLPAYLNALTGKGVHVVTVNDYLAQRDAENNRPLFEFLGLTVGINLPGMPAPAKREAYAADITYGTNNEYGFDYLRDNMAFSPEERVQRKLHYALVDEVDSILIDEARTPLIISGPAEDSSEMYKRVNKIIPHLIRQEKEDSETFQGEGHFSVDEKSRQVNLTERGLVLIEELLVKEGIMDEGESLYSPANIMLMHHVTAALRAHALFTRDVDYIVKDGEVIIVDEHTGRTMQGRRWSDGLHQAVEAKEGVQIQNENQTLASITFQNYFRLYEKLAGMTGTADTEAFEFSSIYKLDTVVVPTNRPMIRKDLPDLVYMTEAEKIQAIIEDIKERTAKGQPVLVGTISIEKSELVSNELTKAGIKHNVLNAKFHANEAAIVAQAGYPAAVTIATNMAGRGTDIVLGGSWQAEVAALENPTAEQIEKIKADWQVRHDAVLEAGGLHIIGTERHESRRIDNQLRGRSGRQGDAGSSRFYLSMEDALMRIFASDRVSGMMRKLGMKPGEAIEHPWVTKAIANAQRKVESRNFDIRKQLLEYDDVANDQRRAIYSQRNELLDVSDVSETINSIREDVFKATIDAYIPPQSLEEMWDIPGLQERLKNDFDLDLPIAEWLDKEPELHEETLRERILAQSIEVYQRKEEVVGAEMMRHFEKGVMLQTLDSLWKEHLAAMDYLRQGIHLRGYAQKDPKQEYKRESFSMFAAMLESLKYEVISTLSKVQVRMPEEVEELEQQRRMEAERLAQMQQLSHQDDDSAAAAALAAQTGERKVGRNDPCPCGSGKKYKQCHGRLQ
Chain of Sialic acid-binding Ig-like lectin 9 (Homo sapiens) (Q9Y336 whole entry): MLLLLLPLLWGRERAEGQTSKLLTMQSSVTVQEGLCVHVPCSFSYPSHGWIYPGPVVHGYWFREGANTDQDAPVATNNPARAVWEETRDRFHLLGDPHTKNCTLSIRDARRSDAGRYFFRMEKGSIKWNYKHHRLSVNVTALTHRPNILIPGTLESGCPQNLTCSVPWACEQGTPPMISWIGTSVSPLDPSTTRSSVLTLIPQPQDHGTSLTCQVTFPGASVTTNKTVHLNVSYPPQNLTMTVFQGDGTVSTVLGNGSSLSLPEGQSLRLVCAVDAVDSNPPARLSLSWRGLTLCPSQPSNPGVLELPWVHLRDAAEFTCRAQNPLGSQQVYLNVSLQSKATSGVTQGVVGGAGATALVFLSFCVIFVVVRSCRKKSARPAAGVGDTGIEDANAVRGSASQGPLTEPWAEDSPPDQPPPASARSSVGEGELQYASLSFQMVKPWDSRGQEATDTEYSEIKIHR

For `c1cncc(OC[C@@H]2CCC[C@@]23CNCCO3)c1`, the Percent Effect in test [1] was -5.75%; in test [2], 8.11%; in [3], 1.15%; in [4] it was 89.4%; in test [5], -7.32%; in test [6], -6.75%. In addition, the Percent Effect was -3.5% in [7]; 13.1% in [8]; 9.54% in [9]; -12.4% in [10]; -3.24% in test [11]; 0% in test [12]. In addition, the Percent Effect in test [13] is -2.43%.
On to `Cc1cccc(C(=O)N2C[C@@H]3OCCN(C(C)C)[C@@H]3C2)n1`, for which the Percent Effect is -0.342% in test [1]; 0% in test [2]; 2.88% in test [3]; 1.78% in [4]; 5.46% in test [5]; 1.74% in test [6]. The Percent Effect was -50% in test [7]; 5.81% in test [8]; -20.9% in test [9]; -1.16% in test [10]; -26% in [11]; 2.5% in test [12]. In addition, the Percent Effect in test [13] amounted to 0.0349%.
For `CS(=O)(=O)N1CCC(C(=O)N2CCC3(CC2)OCCCO3)CC1`, the Percent Effect was -4.7% in test [1]; 20.8% in [2]; 3.34% in test [3]; -4.81% in test [4]; -12.3% in [5]; 5.23% in [6]. The Percent Effect in test [7] is 3.23%; in test [8] it was 12.2%; in test [9] it was 14.4%; in test [10] it was -32.1%; in test [11] it was 6.35%; in test [12], 21.8%. Also, the Percent Effect in test [13] is -10.8%.
Turning to `COc1ncccc1CN1C[C@@H]2COC[C@]2(COCC2CC2)C1`, the Percent Effect was -2.06% in test [1]; 1.33% in [2]; 0.116% in test [3]; 0.466% in test [4]; 5.34% in test [5]; -9.23% in test [6]. Besides, the Percent Effect in test [7] is 24.5%; in test [8] it was 14.4%; in test [9] it was 2.6%; in [10], -25.1%; in [11] it was 6.35%; in test [12], 2.56%. The Percent Effect in [13] is -9.86%.
Regarding `O=C1CC[C@@H]2[C@@H](CCN2Cc2ccncc2)N1c1ccccc1`, the Percent Effect was -3.22% in [1]; -8% in test [2]; 0.204% in test [3]; -13.7% in [4]; 8.87% in test [5]; -2.7% in test [6]. The Percent Effect in test [7] is 0.896%; in test [8], 11.1%; in test [9], -5.31%; in test [10], -8.6%; in test [11] it was 5.21%; in test [12], 7.5%. The Percent Effect in test [13] is -2.91%.
For the compound `CCOCC(O)CN1CCN(C(=O)Cc2ccccc2C)CC1` (centres undefined), the Percent Effect was 1.46% in test [1]; 13.2% in test [2]; -3.28% in test [3]; -1.09% in test [4]; 0.779% in test [5]; -8.65% in test [6]. Moreover, the Percent Effect in [7] is 8.43%; in [8] it was 8.69%; in test [9] it was 20%; in [10], 30.3%; in [11], 0.49%; in [12], 9.76%. Besides, the Percent Effect in test [13] was -8.57%.
Regarding `Cn1cc(N2C(=O)CC[C@@H]3[C@H]2CCN3Cc2ccncc2)cn1`, the Percent Effect in test [1] is -1.29%; in test [2], 2.67%; in test [3], -1.89%; in test [4] it was -2.47%; in test [5] it was 5.41%; in test [6], -0.193%. Also, the Percent Effect is -56.1% in test [7]; 9.06% in [8]; -8.54% in test [9]; -20.8% in test [10]; 5.21% in test [11]; 12.5% in [12]. In [13], the Percent Effect is -7.17%.
Consider `CCc1nnc(C(C)N2CCCN(C(=O)Oc3ccccc3)CC2)o1` (centres undefined), for which the Percent Effect in test [1] was -1.28%; in test [2], 15.8%; in [3], -3.35%; in test [4], 0.0863%; in [5], -6.34%; in test [6], -6.72%. Besides, the Percent Effect in [7] was -3.55%; in test [8], 12.6%; in [9], 3.97%; in test [10], -15.6%; in [11], 2.13%; in test [12] it was 5.2%. Also, in [13], the Percent Effect is -5.08%.
